# Results published in PubChem BioAssay.
# Active and inactive are the calls of the source. Unless noted, how the calls were made is not given here.
# What was measured:
# [1] = compound effects on lung adenocarcinoma cell viability – A549, calcein-AM fluorescence, 48 h, basal, profiling panel (AID 1162); conditions: higher = more signal; further: test concentration not given here
# [2] = compound effects on differentiated 3T3-L1 adipocyte viability – cell-based, 3T3-L1 adipocytes, calcein-AM fluorescence, 48 h, basal, profiling panel (AID 1163); conditions: 3T3-L1 adipocytes viability, higher = more signal; further: test concentration not given here
# [3] = compound effects on hepatocellular carcinoma cell viability – HepG2, calcein-AM fluorescence, 48 h, basal, profiling panel (AID 1164); conditions: higher = more signal; further: test concentration not given here
# [4] = compound effects on multiple myeloma cell viability – MM1S, calcein-AM fluorescence, 48 h, basal, profiling panel (AID 1165); conditions: higher = more signal; further: test concentration not given here
# [5] = calcein-AM signal in unstimulated myeloma cells – cell-based, calcein-AM fluorescence, 48 h, PK04 Diversity Set, profiling panel (AID 1166); conditions: RPMI8226 myeloma viability, higher = more signal;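 further: cells grown under basal conditions without added stimulus; test concentration not given here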
# [6] = JC-1 mitochondrial signal, unstimulated HepG2 cells – cell-based, JC-1 fluorescence, 24 h, 100 nL compound, profiling panel (AID 1167); conditions: HepG2 mitochondrial potential, higher = more signal; further: test concentration not given here
# [7] = JC-1 mitochondrial signal, unstimulated adipocytes – cell-based, JC-1 fluorescence, 3T3-L1 adipocytes, 24 h, 100 nL compound, profiling panel (AID 1168); conditions: JC-1 mitochondrial fluorescence, higher = more signal, called active from +8 up or from −8 down; further: test concentration not given here
# [8] = JC-1 mitochondrial signal, unstimulated myeloma cells – cell-based, JC-1 fluorescence, RPMI8226, 24 h, 100 nL compound, profiling panel (AID 1169); conditions: JC-1 mitochondrial potential fluorescence, higher = more signal; further: test concentration not given here
# [9] = JC-1 mitochondrial signal, unstimulated MM1S myeloma – cell-based, JC-1 fluorescence, 24 h, 100 nL compound, profiling panel (AID 1170); conditions: MM1S mitochondrial potential, higher = more signal; further: test concentration not given here
# [10] = resazurin metabolic signal in A549 cells – cell-based, resazurin fluorescence, 24 h, PK04 Diversity Set, profiling panel (AID 1171); conditions: A549 viability, higher = more signal, called active from +8 up or from −8 down; further: test concentration not given here
# [11] = resazurin metabolic signal in HepG2 cells – cell-based, resazurin fluorescence, 24 h, PK04 Diversity Set, profiling panel (AID 1172); conditions: HepG2 viability, higher = more signal; further: test concentration not given here
# [12] = budding yeast growth changes without added modifier – OD600, strain BY4716, 24 h, basal condition, primary screen (AID 1173); conditions: S. cerevisiae BY4716 growth, OD600, 24 h; higher = more signal, called active from +8 up or from −8 down
# [13] = viability profiling in MM1S myeloma cells – cell-based, resazurin fluorescence, basal, 24 h, PK04 Diversity Set, profiling panel (AID 1174); conditions: higher = more signal, called active from +8 up or from −8 down; further: test concentration not given here
# [14] = biological target: Dihydroorotate dehydrogenase (quinone), mitochondrial (Plasmodium falciparum (isolate 3D7)) (UniProt Q08210); assay: inhibition of P. falciparum DHODH – biochemical, C-terminal His tag, absorbance 600 nm, primary screen (AID 1175); conditions: PfDHODH enzyme, DCIP absorbance 600 nm; higher = more signal, called active from +8 up or from −8 down;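 further: recombinant parasite enzyme with a five histidine tag at its C terminus; test concentration not given here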
# [15] = inhibition of PAO1 biofilm formation – strain PAO1, LB-PBS medium, absorbance 600 nm, primary screen (AID 1176); further: test concentration not given here; conditions: P. aeruginosa PAO1 growth/biofilm, A600, 12 h; higher = more signal
# [16] = growth modulation of vineyard yeast isolate – strain RM11-1a, OD600, basal, 24 h, primary screen (AID 1177);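 further: cultures grown under basal conditions with no added stressor; test concentration not given here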; conditions: S. cerevisiae RM11-1a growth, OD600, 24 h; higher = more signal, called active from +8 up or from −8 down
# [17] = growth of efflux-deficient E. coli DRC39 – strain DRC39, OD650, 24 h, E. coli filamentation inducers, primary screen (AID 1178);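 further: growth measured as culture turbidity by optical density at 650 nm; test concentration not given here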; conditions: E. coli DRC39 acrAB, higher = more signal, called active from +8 up or from −8 down
# [18] = growth of efflux-deficient E. coli DRC39 – strain DRC39, OD650, 48 h, E. coli filamentation inducers, primary screen (AID 1179);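 further: screen aims at cell division blockers that make cells filament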; conditions: E. coli DRC39 delta-acrAB growth, higher = more signal, called active from +8 up or from −8 down
# [19] = viability profiling in RPMI8226 myeloma cells – cell-based, resazurin fluorescence, basal, 24 h, PK04 Diversity Set, profiling panel (AID 1180); conditions: higher = more signal;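 further: RPMI8826 multiple myeloma cell line at 5000 cells per well; test concentration not given here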
# [20] = biological target: E3 ubiquitin-protein ligase XIAP (Homo sapiens) (UniProt P98170); assay: small molecules binding XIAP protein – biophysical, small-molecule microarray, fluorescence 635 nm, primary screen (AID 1181); conditions: higher = more signal;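 further: score merges 667 nm emission and signal to noise over triplicate slides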
# E3 ubiquitin-protein ligase XIAP (Homo sapiens), sequence (P98170 whole entry, looked up): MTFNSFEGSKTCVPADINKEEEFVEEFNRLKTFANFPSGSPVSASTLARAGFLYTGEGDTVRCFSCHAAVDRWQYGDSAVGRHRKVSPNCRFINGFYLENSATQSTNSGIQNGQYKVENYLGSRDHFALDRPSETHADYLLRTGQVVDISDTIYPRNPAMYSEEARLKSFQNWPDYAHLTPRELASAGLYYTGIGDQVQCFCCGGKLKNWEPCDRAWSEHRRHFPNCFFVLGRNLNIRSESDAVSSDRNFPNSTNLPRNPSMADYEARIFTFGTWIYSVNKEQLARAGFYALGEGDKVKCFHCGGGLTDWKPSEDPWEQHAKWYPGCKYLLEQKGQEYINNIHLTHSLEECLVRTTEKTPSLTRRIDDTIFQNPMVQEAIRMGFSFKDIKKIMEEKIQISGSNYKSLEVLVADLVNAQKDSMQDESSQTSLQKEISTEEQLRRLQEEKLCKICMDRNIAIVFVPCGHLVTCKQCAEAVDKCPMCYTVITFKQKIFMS
# Dihydroorotate dehydrogenase (quinone), mitochondrial (Plasmodium falciparum (isolate 3D7)), sequence (Q08210 whole entry, looked up): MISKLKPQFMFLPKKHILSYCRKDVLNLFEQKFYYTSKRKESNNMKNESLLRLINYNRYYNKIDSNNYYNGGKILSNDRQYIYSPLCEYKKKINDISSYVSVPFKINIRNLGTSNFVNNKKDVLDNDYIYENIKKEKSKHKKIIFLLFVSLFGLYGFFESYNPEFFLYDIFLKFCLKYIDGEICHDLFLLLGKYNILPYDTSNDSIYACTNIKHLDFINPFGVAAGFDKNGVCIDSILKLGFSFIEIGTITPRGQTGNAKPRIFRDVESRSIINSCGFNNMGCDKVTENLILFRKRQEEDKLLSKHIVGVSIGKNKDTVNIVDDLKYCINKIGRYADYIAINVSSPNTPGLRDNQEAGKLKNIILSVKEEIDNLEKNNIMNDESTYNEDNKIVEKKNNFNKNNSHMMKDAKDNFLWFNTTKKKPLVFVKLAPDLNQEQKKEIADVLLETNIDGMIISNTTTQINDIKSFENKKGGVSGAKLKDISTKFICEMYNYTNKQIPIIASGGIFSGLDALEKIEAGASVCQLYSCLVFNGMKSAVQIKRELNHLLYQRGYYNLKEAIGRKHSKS
Compound,z-score [1],z-score [2],z-score [3],z-score [4],z-score [5],z-score [6],z-score [7],z-score [8],z-score [9],z-score [10],z-score [11],z-score [12],z-score [13],composite z-score [14],z-score [15],z-score [16],z-score [17],z-score [18],z-score [19],composite z-score [20]
CCc1cccc(NC(=O)O[C@H]2[C@H](OC(=O)Nc3ccccc3)[C@H](OC(=O)Nc3ccccc3)[C@@H](OC)O[C@@H]2CO)c1,-1.97,1.18,-5.14,-3.46,-4.3,-2.34,0.867 (inactive),-1.2,-2.32,-4.35 (inactive),-3.47,0.885 (inactive),-4.46 (inactive),0.0661 (inactive),1.78 (inactive),1.12 (inactive),0.0415 (inactive),0.0166 (inactive),-6.11,0.306
COCCOC(=O)N1C(=O)[C@@]2(c3cc(C#Cc4ccc(OC)cc4)ccc31)[C@H](c1ccc(OCCO)cc1)N1[C@H](c3ccccc3)[C@H](c3ccccc3)OC(=O)[C@H]1[C@@H]2C(=O)Nc1nc2ccccc2s1,-0.922,0.829,-1.26,-0.569,-1.26,-2.86,3.99 (inactive),-0.735,-1.13,-0.285 (inactive),1.62,1.21 (inactive),-0.606 (inactive),-1 (inactive),1.5 (inactive),1.56 (inactive),0.0318 (inactive),-0.389 (inactive),0.46,0.259
CCCCNC(=O)c1ccc(C#C[Si](C(C)C)(C(C)C)C(C)C)c(OC(C)=O)c1,-0.487,0.95,-2.45,-2.22,-4.09,-2.34,-0.281 (inactive),-1.1,-1.04,-0.363 (inactive),0.236,-0.152 (inactive),0.219 (inactive),-1.29 (inactive),-0.623 (inactive),0.0679 (inactive),0.119 (inactive),-0.0634 (inactive),0.234,-0.165
COC(=O)C1=CC(CCCO)=CC(C)N(Cc2cccc(OC(F)(F)F)c2)C=C1C(=O)OC (stereo not given),1.35,0.0937,0.966,0.403,0.286,1.12,0.612 (inactive),-0.0402,-0.645,-0.149 (inactive),0.0252,-1.78 (inactive),-0.0934 (inactive),-2.73 (inactive),0.227 (inactive),0.0728 (inactive),1.38 (inactive),1.21 (inactive),-0.123,0.365
NCCCCCNC(=O)[C@H]1C[C@H]2C(=O)N[C@@H](Cc3ccccc3)C(=O)N2[C@H]1c1ccc(O)cc1,0.422,0.774,-0.642,0.309,0.141,-0.746,-0.595 (inactive),-0.135,-0.378,0.107 (inactive),-0.255,-0.53 (inactive),-0.115 (inactive),1.21 (inactive),0.351 (inactive),-0.334 (inactive),0.442 (inactive),0.69 (inactive),-0.518,0.157
CN(C)CCCCCCNC(=O)[C@@H]1C[C@@H]2C(=O)N[C@@H](CCCCN)C(=O)N2[C@@H]1c1ccc(O)cc1,1.4,0.576,-0.521,0.56,-0.345,-0.695,-0.625 (inactive),-0.273,-1,-0.3 (inactive),-0.0356,-1.56 (inactive),1.79 (inactive),-0.0587 (inactive),1.63 (inactive),-0.63 (inactive),0.739 (inactive),-1.59 (inactive),0.659,3.51
COCCOC(=O)N1C(=O)[C@@]2(c3cc(C#CCC(C(=O)OC)C(=O)OC)ccc31)[C@H](C(=O)NC[C@H](O)c1ccccc1)[C@H]1C(=O)O[C@H](c3ccccc3)[C@H](c3ccccc3)N1[C@@H]2c1ccc(OCCO)cc1,-0.248,0.951,0.583,0.152,-1.87,-0.684,0.407 (inactive),-0.854,-0.724,-0.873 (inactive),-0.685,2.05 (inactive),-0.0535 (inactive),-0.429 (inactive),3.49 (inactive),3.11 (inactive),0.629 (inactive),0.453 (inactive),-0.291,0.0806
CC(C)CCC[C@@H](C)[C@H]1CC[C@@]2(C)C3=C(CC[C@]12C)[C@@]1(C)CC[C@H](OC(=O)c2ccccc2)C(C)(C)C1CC3 (stereo not given in full),0.667,0.635,0.771,0.34,0.201,1.73,1.1 (inactive),-0.671,-2.12,0.774 (inactive),0.533,0.436 (inactive),0.351 (inactive),-1.48 (inactive),0.968 (inactive),-1.61 (inactive),1.94 (inactive),1.57 (inactive),0.56,-0.248
CCOC(=O)C[C@H]1[C@H](OC(=O)c2cc3ccccc3oc2=O)[C@@H](NC(=O)c2ccc3ccccc3c2)c2cc(OCCCO)ccc2N1C(=O)Cc1ccc(OC)cc1,-0.103,0.528,-0.425,0.226,0.0557,-0.527,0.06 (inactive),-0.229,0.0571,0.379 (inactive),0.98,-0.399 (inactive),-0.0697 (inactive),0.0533 (inactive),-0.304 (inactive),0.0085 (inactive),0.406 (inactive),-0.224 (inactive),-0.137,-0.169
C=CCC(OC(C)=O)[C@@H]1[C@@H](N(Cc2cccc3ccccc23)C(=O)Cc2ccc(F)cc2)c2cc(OCCCO)ccc2N1C(=O)c1ccc(-c2ccccc2)cc1 (stereo not given in full),-0.546,0.905,0.111,0.867,-0.61,1.35,-0.389 (inactive),-0.104,0.302,0.736 (inactive),-0.271,0.388 (inactive),-0.0279 (inactive),0.366 (inactive),0.231 (inactive),-0.163 (inactive),-0.386 (inactive),-0.0169 (inactive),0.336,0.0623
C=C(COC)/C(=C/C[C@@H](OC(C)=O)c1ccc(CO)o1)c1cc(C(=O)OC)ccc1OC,-0.109,-0.461,0.322,-0.425,-0.0799,0.0492,0.208 (inactive),-0.726,-0.927,0.072 (inactive),-0.0453,0.196 (inactive),-0.216 (inactive),-0.0894 (inactive),0.637 (inactive),0.317 (inactive),0.65 (inactive),0.638 (inactive),0.205,-0.173
[N-]=[N+]=NCc1ccccc1C[C@@]1(C(=O)N2CCCCC2)N=C(c2ccc(OCCCO)cc2)O[C@@H]1c1ccccc1CN=[N+]=[N-],-0.683,-0.819,0.036,-1.39,-3.57,-0.357,-0.639 (inactive),-1.17,-1.64,0.742 (inactive),-0.539,0.069 (inactive),-1.27 (inactive),0.669 (inactive),1.87 (inactive),1.61 (inactive),0.191 (inactive),0.594 (inactive),-0.911,-0.117
CCOC(=O)C[C@H]1[C@H](OC(=O)c2ccc(C(=O)c3ccccc3)cc2)[C@@H](NC(=O)CC(C)C)c2cc(OCCCO)ccc2N1C(=O)Cc1ccc(OC)cc1,-0.206,-0.194,-0.0232,0.467,-0.679,1.88,-0.689 (inactive),0.573,0.288,0.189 (inactive),-0.204,-0.316 (inactive),0.191 (inactive),0.166 (inactive),0.608 (inactive),0.113 (inactive),-0.445 (inactive),-0.0261 (inactive),0.0274,-0.289
CC1(C)C(=O)C(c2ccccc2)=C2CN3C(=O)N(CCc4ccccc4)C(=O)C3(Cc3ccc(C(F)(F)F)cc3)C=C21 (stereo not given),-0.902,-0.586,0.409,-1.49,-1.75,-2.08,-2 (inactive),-0.00804,-0.421,0.43 (inactive),-0.967,1.72 (inactive),-1.33 (inactive),0.46 (inactive),0.0539 (inactive),1.9 (inactive),-1.01 (inactive),-0.756 (inactive),-1.03,0.0322
[N-]=[N+]=Nc1ccccc1[C@@H]1OC(c2ccc(OCCCO)cc2)=N[C@]1(Cc1ccccc1)C(=O)NCc1ccccc1,-1.17,-0.0535,-2.13,-3.35,-3.8,-2.02,0.976 (inactive),-1.14,-2.59,-1.48 (inactive),-0.421,0.152 (inactive),-3.62 (inactive),0.613 (inactive),0.563 (inactive),0.265 (inactive),-0.324 (inactive),-0.441 (inactive),-3.62,0.338
COC(=O)[C@@]1(Cc2ccc(OC)cc2)[C@H]2c3cc(C(=O)N4CCCC4)n(Cc4ccc(S(C)(=O)=O)cc4)c3C[C@H]2CN1C(=O)c1ccccc1,-0.112,0.842,0.47,0.137,-0.403,2.63,-0.606 (inactive),-0.7,-1.15,0.105 (inactive),-0.707,0.63 (inactive),-0.389 (inactive),-1.16 (inactive),0.122 (inactive),0.115 (inactive),-0.867 (inactive),-0.113 (inactive),-0.84,0.721
CC(=O)N1CC(C(O)C2C=CC3C(=O)NC(=O)C3N2Nc2ccc(Cl)cc2Cl)c2ccccc21 (stereo not given),1.08,-0.753,0.46,-0.452,0.0876,-1.29,-0.229 (inactive),-0.212,0.644,-0.554 (inactive),-1.59,-2.62 (inactive),-0.731 (inactive),0.905 (inactive),1.28 (inactive),1.82 (inactive),-0.306 (inactive),-0.547 (inactive),-0.94,0.277
